High-throughput results deposited in PubChem BioAssay by National Center for Advancing Translational Sciences (NCATS).
Many of the other results were omitted from the sample, so hits are more common in it than they were.
Pf Dd2 growth = inhibitors of Plasmodium falciparum Dd2 growth. P. falciparum Dd2 growth, SYBR Green, 72 h. Potency, µM (highest dose often 28.9 µM), for the others: at the highest dose activity, negative = inhibition, most hits filed as inhibitors. 4.3% of 120,000 active; active = well fitted inhibition curve with a large enough effect;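 also: plate controls were DMSO vehicle for no effect and reference drug for full effect; nearly all actives have a fitted effect of over 65% in size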
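Readout: SYBR Green fluorescence, 485 nm excitation, 535 nm emission, after ~16 h lysis at 37C. Before that, Dd2-infected red cells (2.5% hematocrit) grew 72 h with compound, 29 uM top final concentration.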
An asterisk follows results filed as active; i = inactive; [ ] = dose if it differs, or a comment. Potency is read from the fitted curve at half-maximal effect.

SMILES | Pf Dd2 growth
Cc1cn2cc(C(=O)N(C)CCC(O)c3ccccc3)ccc2n1 (stereo unspecified) | 1.8%
CC(=O)N1CCc2c(sc3c2c(=O)n(-c2ccccc2C)c(=O)n3CC(=O)c2ccccc2)C1 | -3.7%
Cc1ccccc1C(=O)N1CCC(Cc2nc(-c3ccccc3)no2)CC1 | i
CC(C)(C)c1nnc([C@H]2CCN(C(=O)CCC(=O)O)C2)o1 | 20.6%[44.1 µM]
COc1cc(NC(=O)CSc2nc3ccccc3nc2Cc2ccccc2OC)cc(OC)c1 | i
COCC(=O)N[C@@H]1CN(Cc2ccc(Br)o2)C[C@H]1CO | 25.7%
COc1cccc(N2C(=O)NC(=NC3CCCCC3)C23CCN(CC2CCCCC2)C3)c1 (stereo unspecified) | -0.7%
Cc1ccc(C(=O)N2CCC(CCC(=O)O)CC2)cc1 | i
CC(C)CCN1CC(C(=O)NCc2ccncc2)C2(CCOCC2)C1 (stereo unspecified) | -22.0%
CC(C)(C)OC(=O)N1CCC(c2c(C(=O)NCc3cccs3)cnn2-c2cccc(F)c2)CC1 | 7.94µM*
CCC(C(=O)N1CCc2onc(-c3ccc(F)c(F)c3)c2C1)n1cccn1 (stereo unspecified) | -24.4%
COc1ccccc1NC(=O)c1cc2c(N3CCSCC3)nc(C)cn2n1 | -1.6%
COC(=O)c1scc(-c2ccc(C)cc2)c1S(=O)(=O)Nc1ccc(N(C)C)cc1 | 10.4%
Cc1noc([C@@H]2CN(Cc3ccncc3)C[C@H]2CO)n1 | 14.2%
Cc1ncccc1C(=O)N1CCCCCCNC(=O)[C@@H]2CCCC[C@@H]21 | 3.4%
COc1cc2cc(CNc3ccccc3)c(=O)n(CC(=O)Nc3cc(C)cc(C)c3)c2cc1OC | 11.2µM*
CCOc1ccc(C2c3c(oc4cc(C)c(C)cc4c3=O)C(=O)N2c2ccccn2)cc1 (stereo unspecified) | -7.5%
COc1ccc(C(=O)N2CCCN(S(=O)(=O)c3ccccc3)CCC(=O)NCC2)cc1 | i
COC(=O)[C@H]1CN(C(=O)c2cccnc2)CCN1C(=O)CSC | -6.1%[44.1 µM]
Cn1ccc(C(=O)NCc2nnc3n2C(C(=O)NCc2ccc(F)cc2)CC3)n1 (stereo unspecified) | 17.5%
CCC(C)NC(=O)C(NC(=O)c1cccs1)C1CCN(C(=O)c2ccccc2F)CC1 (stereo unspecified) | -10.0%
O=C(NCC1CCN(Cc2cccc(Cl)c2)CC1)c1cc2ccc3cccnc3c2[nH]1 | 7.94µM*
Cc1cc2c(n1-c1ccc(C(=O)NCC(C)c3ccccc3)cc1)CCCC2 (stereo unspecified) | 10µM*
Cc1cc(N2CCN(CC3(O)CNCCOC3)CC2)n2ncnc2n1 (stereo unspecified) | -1.3%
Cc1ccc(Cl)cc1-n1ncc2c(NCCc3ccccc3)ncnc21 | i
SMILES | Pf Dd2 growth
N#Cc1ccc(CN2CCC3(COC(=O)N3Cc3ccccc3)C2)cc1 (stereo unspecified) | -5.1%[44.1 µM]
CCCC(=O)N1Cc2ccccc2CC2(CCN(CC)C2)C1 (stereo unspecified) | -13.5%[44.1 µM]
N#Cc1ccc(CN2CC(CNC(=O)c3ccccc3)C3(C2)CN(c2ccccc2)C3)cc1 (stereo unspecified) | -7.5%[44.1 µM]
Cc1ccc(NC(=O)c2ccc(N(Cc3ccccc3)S(C)(=O)=O)cc2)cc1 | 6.31µM*
COc1ccccc1N1CCN(c2ncnc3c2c(-c2ccccc2)cn3-c2cccc(Cl)c2)CC1 | 7.2%
COc1ccc(NC(=O)CSC2=Nc3ccccc3C3=NC(CCC(=O)NC4CCCCC4)C(=O)N23)cc1 (stereo unspecified) | 43.8%
CCc1nc2c(c(-c3ccc(Cl)cc3)n1)CN([S+](=O)([O-])c1ccc(C)cc1)CC2 | i
O=c1c2nc(-c3ccncc3)ccc2ncn1-c1ccccc1 | -16.9%[44.1 µM]
COCCN1CCCCCC(O)c2cc(C(=O)NCc3cc(F)cc(F)c3)ccc21 (stereo unspecified) | 12.6µM*
O=C1NC(=O)C(CCC(=O)N2CCCN(Cc3ccccn3)CC2)N1 (stereo unspecified) | -4.3%
Cc1ccc(CN2CCC(N3CC(OCC4CC4)C34CCOCC4)CC2)s1 (stereo unspecified) | 10µM*
Cc1nc(-n2nc(C)c(Cc3ccc4c(c3)OCO4)c2C)sc1C(=O)Nc1ccc(Cl)cc1 | -19.1%
CC(C)(C)C(=O)Nc1nc2c(s1)C[C@@H]1[C@](C)(CO)[C@H](O)CC[C@@]1(C)[C@@H]2CC(=O)O | -9.6%[44.1 µM]
O=C(NC1CCN(c2cc(-c3cccs3)[nH]n2)C1)c1ccccc1Cl (stereo unspecified) | i
O=C(C1CCOCC1)N1CCCC(CCc2ccc(F)c(F)c2)C1 (stereo unspecified) | -3.7%
CC(=O)Nc1ccc(CN2CCC3(CN[S+](=O)([O-])c4cnccc4O3)C2)cc1 (stereo unspecified) | 16.5%
CC(C)(C)NC(=O)N1CCC(Oc2ncccc2C(=O)N2CCOCC2)C1 (stereo unspecified) | i
Cc1nnc(N2CCC(C(=O)NC3CCCCC3)CC2)c2nn(-c3ccc(Cl)cc3)c(C)c12 | 11.5%
Cc1cccc(-c2cc(C(=O)O)c3c(-c4ccc(F)cc4)[nH]nc3n2)c1 | 7.94µM*
Nc1nc(C2CC(O)C2)cc(N2CCC(O)(Cn3ccnc3)CC2)n1 (stereo unspecified) | -17.9%
O=C1OCC2(CCN(Cc3ccn[nH]3)C2)N1Cc1ccccc1 (stereo unspecified) | -9.3%[44.1 µM]
O=C(CCC1CCCN(Cc2cccn2-c2nccs2)C1)Nc1ccccc1F (stereo unspecified) | 7.08µM*
CC(C)c1nc2ccc(C(=O)NCCCN3CCN(c4cccc(Cl)c4)CC3)cc2o1 | -2.1%
c1nc(-c2cc(NC3CCNCC3)nc3[nH]ccc23)c2sccc2n1 | i
Cc1cccc(-n2ncc(C(=O)NCc3ccco3)c2C2CCN(C(=O)OC(C)(C)C)CC2)c1 | 11.2µM*
SMILES | Pf Dd2 growth
COc1ccc(C(=O)/C=C/c2cn(CC(O)CN3CCc4ccccc43)c3ccccc23)cc1 (stereo unspecified) | -3.4%
CCc1nn(CC(=O)NCCCN2CCN(C)CC2)c(=O)c2cc3occc3n12 | 57.2%
CCOc1ccc(C(=O)Nc2ccc3nc(SCCOc4ccccc4)sc3c2)cc1 | -14.1%
Cn1cnc(C(=O)N2CCC(N(Cc3ccccc3)C3CCOCC3)CC2)c1 | -7.5%
Cc1cc(C)cc(C(=O)N2CCC(Oc3ncccc3C(=O)N(C)C)C2)c1 (stereo unspecified) | -11.5%
COc1ccc(C(CC(=O)NCCc2ccc(OC)c(OC)c2)c2c[nH]c3ccccc23)c(OC)c1 (stereo unspecified) | 11.2µM*
COC(=O)N1CCC(c2nn(-c3ccc(OC)cc3)c(=O)[nH]2)CC1 | i
Cc1ccc(-c2cc3c(n2-c2ccccc2F)CC(C)(C)CC3=O)cc1 | -4.2%
O=C(COc1ccccc1)N1CCCC1c1nc(C2CCOCC2)no1 (stereo unspecified) | 70.3%
COc1cccc(C(=O)N2CCn3nnc(CCC(=O)NC4CC4)c3C2)c1 | 7.9%
Cc1ccc(C)c(NC(=O)C(C)N(c2ccccc2)S(C)(=O)=O)c1 (stereo unspecified) | 32.9%
CNC(=O)[C@@H]1CN(C(=O)COc2ccc(Cl)cc2C)C[C@H]1COC | i
CN1C(=O)CCC2(CNC(=O)c3cnccn3)CCC=C12 (stereo unspecified) | 17.1%
Oc1ccc(-c2nc(C3CC3)nc3c2CCN(Cc2ccc(OC(F)(F)F)cc2)CC3)cc1 | -1.6%
COc1ccc(-c2onc(C)c2C(=O)NCc2c(OC)cc(OC)cc2OC)cc1 | i
Cc1noc(C)c1C(=O)N[C@H]1CO[C@H]2[C@@H]1OC[C@H]2OCc1ccccc1 | 9.6%[44.1 µM]
